Results on 5 molecules are retold here after PubChem BioAssay.

“And” between values parts separate entries of the source, which are not always exact repeats. Equal entries are not always repeated. Results filed as inconclusive are left out. For part of these data: Results with a measured potency or affinity are listed apart. The source made the active and inactive calls.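 Rule for the calls, unless noted: active = compounds killing one labelled cell type while sparing the other, by normalised counts and ratio limits, not self-fluorescent; inactive = the rest.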

Assay [1] is described as follows: blockers of polyQ-driven CASP3 activation – cell-based (AID 1583). To be noted: polyglutamine-induced caspase-3 activation, cell assay; stronger effect = higher value;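 tested at 10 µM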.
Assay [2] is described as follows: yeast 75Q aggregation reduction – 75Q-TubU reporter (AID 1593). To be noted: Yeast 75Q polyglutamine aggregation reporter.
The nature of assay [3]: restoration of touch response, mutant HTT neurons – whole organism, C. elegans mechanosensory neurons, N-terminal huntingtin (AID 1599). To be noted: C. elegans polyQ-huntingtin mechanosensory neurons, stronger effect = higher value.
Assay [4] can be described thus: blockers of cytochrome c efflux from mitochondria – biochemical, purified mitochondria (AID 1603).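 Note: mouse liver mitochondria challenged with calcium chloride; signal normalized to the plate average as 100%.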 The settings on record: stronger effect = lower value.
A short description of assay [5]: polyglutamine aggregate formation blockers (AID 1604). The settings on record: polyglutamine-induced protein aggregation inhibition assay; stronger effect = higher value; tested at 2.5 µM.
Assay [6] in a line: glutamate transport activators, MN-1 cells, MN-1 cell line (AID 1612).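 Note: tested at 1 µM final; 0% = mean of DMSO vehicle wells on each plate; positive means more glutamate uptake than control and negative means less.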 To be noted: MN-1 motor neuron cells, stronger effect = higher value.
Assay [7] can be described thus: GFP-Q80 aggregate reduction, neuronal-like cells, cell-based, NGF-treated PC12, GFPQ80 (AID 1614).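 Note: lower means fewer inclusions and 0 means no inclusions at all.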 To be noted: PC12 NGF-treated GFP-polyQ80 inclusion reduction.
Assay [8] can be described thus: 75Q-TubH aggregate inhibition, S. cerevisiae, yeast (AID 1616). To be noted: S. cerevisiae 75Q-TubH polyglutamine aggregation suppression; stronger effect = higher value.
A short description of assay [9]: P. berghei load reduction in hepatocytes – cell-based, HepG2, luciferase luminescence, HepG2 viability, primary screen (AID 624349; in the data active = parasite load remaining mostly below about 12%, no sharp cut-off; inactive = mostly above about 10%;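 note: 100% = mean of DMSO negative control wells on the same plate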). The settings on record: P. berghei liver stage in HepG2, luciferase luminescence, concentration not given here; parasite load remaining: stronger effect = lower value; viability: measured here: HepG2 viability without parasites.
A short description of assay [10]: EMT-state selective cytotoxicity in co-culture – imaging, PC-3E GFP, TEM4-18 mCherry, primary screen (AID 1345086).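 For all read-outs here: cells exposed to compound for 72 h before imaging.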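 For red/green cell ratio (normalised): normalised mesenchymal count divided by normalised epithelial count so high means epithelial killing.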 The settings on record: PC-3E GFP / TEM4-18 mCherry co-culture, imaging cell counts, at 1 µM; for red/green cell ratio (normalised): actives lie on both sides, counts scaled to control wells, 1 = unselective.
Assay [11] is described as follows: galactose survival enhancers in mitochondrial complex I cybrids – cell-based, galactose medium, ATP luminescence, primary screen (AID 1645843;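 active = z-score of at least 1.8 in each of two replicates, scored against plate mean and spread of sample wells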;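 note: positive z means more ATP and so rescue of galactose-driven cybrid death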). The settings on record: complex I mutant cybrid cells, 72 h, stronger effect = higher value.
Assay [12] deals with Aerobactin synthetase IucA (Klebsiella pneumoniae). Kind of assay: inhibition of K. pneumoniae IucA enzyme – biochemical, Tocris library, absorbance (AID 1345561; call rule not given here;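 note: 100% = enzyme without compound and 0% = no enzyme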). The settings on record: purified IucA enzyme assay, absorbance (OD) read-out; stronger effect = lower value;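 tested at 8 µM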.
Assay [13] can be described thus: viability loss in pontine glioma line – cell-based, SU-DIPG-XVII, MIPE5.0, CellTiter-Glo, qHTS, dose response (AID 1347060; cut-off not given, nearly all actives have AC50 up to about 26 µM;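 note: cells exposed to compound for 48 hours before viability readout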). To be noted: CellTiter-Glo ATP luminescence. (In ATP-based viability assays light output follows the ATP content of the culture.)
A short description of assay [14]: viability loss in pontine glioma line – cell-based, SU-DIPG-XIII, MIPE4.0, CellTiter-Glo, qHTS, dose response (AID 1347061; cut-off not given, nearly all actives have AC50 up to about 37 µM;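 note: cells exposed to compound for 48 hours before readout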). The settings on record: CellTiter-Glo ATP luminescence.
A short description of assay [15]: viability loss in pontine glioma line – cell-based, JHH-DIPG-1, MIPE4.0, CellTiter-Glo, qHTS, dose response (AID 1347062; cut-off not given, nearly all actives have AC50 up to about 27 µM;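 note: cells exposed to compound for two days before readout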). The settings on record: JHH-DIPG-1 viability, CellTiter-Glo ATP luminescence.
Assay [16] is described as follows: viability loss in pontine glioma line – cell-based, SU-DIPG-IV, MIPE4.0, CellTiter-Glo, qHTS, dose response (AID 1347063; cut-off not given, nearly all actives have AC50 up to about 30 µM;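 note: compound exposure lasted 48 hours before the viability readout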). To be noted: CellTiter-Glo ATP luminescence.
A short description of assay [17]: viability loss in pontine glioma line – cell-based, SU-DIPG-XIII, MIPE5.0, CellTiter-Glo, qHTS, dose response (AID 1347064; cut-off not given, nearly all actives have AC50 up to about 23 µM;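 note: cells exposed to compound for 48 hours before the viability read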). To be noted: CellTiter-Glo ATP luminescence.
Assay [18] can be described thus: viability loss in pontine glioma line – cell-based, SU-DIPG-XXV, MIPE5.0, CellTiter-Glo, qHTS, dose response (AID 1347065; cut-off not given, nearly all actives have AC50 up to about 26 µM;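 note: cells exposed to compound for 48 hours before ATP readout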). To be noted: CellTiter-Glo ATP luminescence.
Assay [19] can be described thus: growth inhibition of DIPG cells – cell-based, MIPE4.0 library, CellTiter-Glo luminescence, qHTS (AID 1347066; cut-off not given, nearly all actives have AC50 up to about 30 µM;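 note: cells exposed to compound for 48 hours before readout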). The settings on record: SU-DIPG-VI viability, CellTiter-Glo ATP luminescence.
Assay [20] is described as follows: JHH-DIPG-1 glioma cell viability, MIPE5.0 library, CellTiter-Glo luminescence, qHTS (AID 1347067; cut-off not given, nearly all actives have AC50 up to about 26 µM;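 note: cells exposed to compound for 48 hours before readout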). The settings on record: JHH-DIPG-1 glioma viability, CellTiter-Glo ATP luminescence.
Assay [21] is described as follows: growth inhibition of DIPG cells – cell-based, MIPE5.0 library, qHTS (AID 1347068; cut-off not given, nearly all actives have IC50 up to about 30 µM;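 note: cells exposed to compound for 48 hours before viability readout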). To be noted: SU-DIPG-XXV viability. For orientation: In qHTS, concentration-response curves come from the screen itself.
The nature of assay [22]: viability loss with induced miR-34 in A549 – imaging, A549 dox-inducible miR-34, nuclei and caspase counts, primary screen (AID 1347080;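 active = compounds whose cell count with miR-34 switched on is under 0.7 times the count with it off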). The settings on record: A549 miR-34 inducible, Hoechst nuclei count, 48 h.
A short description of assay [23]: compounds altering HSF1 focus formation in cells – imaging, Selleck Cancer Library (AID 1347162; in the data active = plate-normalised HSF1 focus index below about 0.46). The settings on record: human cells, HSF1 nuclear foci imaging, at 10 µM; SSMD: measured here: HSF1 foci SSMD mean; cell count: measured here: cell number; plate-normalised HSF1 focus index: stronger effect = lower value.
[24] abbreviates: measured here: epithelial PC-3E GFP cell survival.
Where [25] appears, read: measured here: mesenchymal TEM4-18 mCherry cell survival.

For the molecule `CC1CCC2(OC1)OC1CC3C4CC[C@H]5C[C@@H](O)CC[C@]5(C)C4CC(=O)[C@]3(C)C1C2C` (stereo not given in full), the inhibition in [1] is 11.6%. In assay [2], this molecule returned a score of 1.42. This molecule also displayed a rescue above control in [3] of -2.31. Besides, the cytochrome c release ratio in assay [4] is 1.08. In addition, the inhibition of aggregation in [5] stood at 27.8%. Besides, the glutamate uptake change in assay [6] stood at 2.67%. Also, the inclusion score in [7] was 2. Moreover, in assay [8], the aggregation suppression score turned out to be 1.27. In addition, the parasite load remaining in assay [9] is 106% (inactive). Moreover, the viability in assay [9] was 69.7%. Besides, in [10], the red/green cell ratio (normalised) was 1.26 (inactive). For the same molecule, the values for the normalised cell number in [10] (setting [24]) and in [10] (setting [25]) were 1.02 and 1.27, respectively.

Take `CN[C@@H]1[C@@H](O)[C@@H](O[C@@H]2[C@@H](O)[C@H](O[C@H]3O[C@H]([C@@H](C)NC)CC[C@H]3N)[C@@H](N)C[C@H]2N)OC[C@]1(C)O`: in assay [10], the red/green cell ratio (normalised) was 0.92 (inactive). For the same molecule, the normalised cell number in [10] (setting [24]) was found to be 1.22; in assay [10] (setting [25]), 1.13. Also, in [11], the z-score is 0 (inactive).

Molecule `C[N+]1(C)C2CC(OC(=O)[C@@H](CO)c3ccccc3)CC1C1OC12` (stereo not given in full) showed an inhibition in [1] of 17.7%. The score in assay [2] came to 1.45. Further, the rescue above control in assay [3] was -0.68. The cytochrome c release ratio in assay [4] came to 0.94. This molecule also yielded an inhibition of aggregation in assay [5] of 47.9%. The glutamate uptake change in assay [6] is -7.1%. For the same molecule, the inclusion score in assay [7] is 2. In assay [8], the aggregation suppression score came to 1.44. Also, in assay [9], the parasite load remaining is 89.5% (inactive) and 73.4% (inactive); the viability was 78.8% and 91.6%. Moreover, in [10], the red/green cell ratio (normalised) is 1.4 (inactive). Moreover, the normalised cell number in assay [10] (setting [24]) came out at 0.85. Further, the normalised cell number in assay [10] (setting [25]) amounted to 1.19.

Regarding `O=C1C(Cl)=C(NCCN2CCOCC2)C(=O)c2ncccc21`, the remaining activity in assay [12] is 118% (inactive). Besides, the AC50 is 8.33 µM (active) in assay [13]; 6.62 µM (active) in assay [14]; 3.32 µM (active) in [15]; 4.69 µM (active) in assay [16]; 3.32 µM (active) in assay [17]; 6.61 µM (active) in assay [18]. The half-maximal activity concentration (AC50) in assay [19] was 2.64 µM (active); in assay [20], 4.68 µM (active). Besides, in [21], the IC50 is 18.6 µM (active). Also, the fold change in [22] (stronger effect = lower value, cell number ratio, induced over uninduced) was 0.881 (inactive); in [22] (measured here: relative caspase fold change +Dox/-Dox), 1.4. The cell count stood at 1390 in [22] (measured here: total cells with miR-34 induction, stronger effect = lower value); 1580 in assay [22] (measured here: total cells without miR-34 induction); 6880 in assay [23]. In assay [23], the SSMD stood at 6.65. Further, in assay [23], the plate-normalised HSF1 focus index is 1.4 (inactive). In addition, the z-score in assay [11] is -0.82 (inactive).

In [1], `CC(=O)Oc1ccc2c(c1)CCC1C2CC[C@@]2(C)C1CC[C@@H]2OC(C)=O` (stereo not given in full) came in with an inhibition of 10.6%. This molecule gave a score in [2] of -0.45. In addition, the rescue above control in assay [3] amounted to 6.23. Further, in assay [4], the cytochrome c release ratio is 1. The same molecule had an inhibition of aggregation in assay [5] of 65.2%. Also, in assay [6], the glutamate uptake change is -3%. The molecule further had an aggregation suppression score in [8] of 0.34. For the same molecule, in assay [9], the parasite load remaining is 102% (inactive) and the viability was found to be 70.5%. Further, the red/green cell ratio (normalised) in assay [10] was 0.86 (inactive). In addition, the normalised cell number in assay [10] (setting [24]) stood at 1.29. The molecule further displayed a normalised cell number in assay [10] (setting [25]) of 1.12.

As a reminder, the inhibition is the drop in the measured response relative to a control, in per cent. What is called viability is a read-out of living cells in per cent, often relative to untreated cells. As usually defined, the remaining activity is the signal under treatment as a percentage of the control signal. The AC50 is the midpoint of the concentration-response curve, whichever way the signal moves. As usually defined, the IC50 is the concentration needed to halve the response being measured.
